CYP2C19 act: human CYP2C19 activators, primary screen, biochemical, luminescence; Cytochrome P450 2C19 (Homo sapiens), P33261; recombinant CYP2C19, luciferin-H EGE luminescence; hits give high values; 0 = fully inhibited enzyme, 1 = untreated enzyme; activation factor at 5 µM; 96,000 tested, under 10 active;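 active means activation factor of at least 2 at 5 µM in the primary screen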;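 further: 0 = wells with 2.5 mM tranylcypromine and 1 = vehicle-only wells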
D1 allo mod: D1 CRE-luciferase signal change, two-sided – cell-based, HEK293 D1, dopamine EC30, D1 allosteric modulator project, primary screen. D(1A) dopamine receptor (Homo sapiens), P21728. dopamine EC30 potentiation; actives deviate in either direction. B-score at 10 µM. actives 5.9% (n = 58,000);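 active means luminescence count or its row- and column-corrected plate score outside the 99.7% band of the plate's sample wells, on either side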
DAT uptake mod: changed hDAT dopamine uptake under cocaine IC80, either direction, primary screen, cocaine antagonist project, cell-based, LLC-PK1 hDAT, [14C]-dopamine uptake, MLSMR; Sodium-dependent dopamine transporter (Homo sapiens), Q01959; LLC-PK1 hDAT cells, [14C]-dopamine uptake with cocaine IC80; actives deviate in either direction; B-score at 10 µM; actives 1.3% (n = 110,000); AID 449768, 2010;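 active means Z score or B-score, a plate-position-corrected score, falls beyond the plate's 99.7% confidence bounds, in either direction; inactive means both scores lie inside the 99.7% bounds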;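 further: scored against the spread of the other compound wells on the same plate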
CYP2C9 act: human CYP2C9 activators, primary screen, biochemical, luminescence | Cytochrome P450 2C9 (Homo sapiens), P11712 | recombinant CYP2C9, luciferin-H conversion; hits give high values; factor 1 = untreated enzyme, 0 = blocked | activation factor at 5 µM | actives 1.4% (n = 96,000);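 active means activation factor of 2 or more for CYP2C9 at a 5 µM dose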;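 further: 0 = sulfaphenazole-blocked wells and 1 = vehicle-only wells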
Target sequence (P11712 whole entry, looked up): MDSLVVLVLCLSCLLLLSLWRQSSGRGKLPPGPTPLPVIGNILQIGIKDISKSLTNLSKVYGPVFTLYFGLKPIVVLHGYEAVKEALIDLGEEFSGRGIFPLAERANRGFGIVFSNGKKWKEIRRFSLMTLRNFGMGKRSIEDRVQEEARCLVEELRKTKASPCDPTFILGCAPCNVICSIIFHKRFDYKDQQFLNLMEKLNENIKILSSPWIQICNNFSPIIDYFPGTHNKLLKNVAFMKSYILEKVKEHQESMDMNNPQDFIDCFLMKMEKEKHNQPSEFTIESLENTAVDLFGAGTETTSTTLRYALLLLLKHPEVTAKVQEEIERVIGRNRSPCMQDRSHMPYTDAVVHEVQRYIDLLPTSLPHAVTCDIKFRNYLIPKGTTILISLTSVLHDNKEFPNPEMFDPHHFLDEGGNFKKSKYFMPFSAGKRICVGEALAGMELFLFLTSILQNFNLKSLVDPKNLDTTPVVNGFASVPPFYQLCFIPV
CYP2C19 inhib: blockers of cytochrome P450 2C19 activity – biochemical, luminescence, ADME assay, primary screen | P33261 | inhibition, % at 5 µM | CYP2C19 Supersomes, luciferin-H EGE luminescence, 30 min | actives 21% (n = 96,000) | AID 778, 2007;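 active means CYP2C19 inhibition above a set limit at 5 µM in the primary screen, cut at about 50% in these data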;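 further: plate controls were negative control wells for no effect and 2.5 mM tranylcypromine positive control for full effect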
CYP2C9 inh: blockers of cytochrome P450 2C9 activity – biochemical, luminescence, ADME assay, primary screen. CYP2C9 Supersomes, luciferin-H conversion. inhibition, % at 5 µM. actives 20% (n = 96,000). AID 777, 2007;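 active means blocking of liver enzyme CYP2C9 beyond about 50% at 5 µM, limit read from the data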
Numbers without * were called inactive; . = not tested or not shown. Sampled rows, rich in hits. Any-hit rate of the full collection: about 28%.

SMILES | CYP2C19 act | D1 allo mod | DAT uptake mod | CYP2C9 act | CYP2C19 inhib | CYP2C9 inh
COc1ccc(C(=O)NC(=S)NCCO)cc1Br | 1.1 | . | -0.98 | 1 | -7 | -3
CCOC(=O)C1CCCC(NS(=O)(=O)c2ccc(NC(C)=O)cc2)C1 (stereo not drawn) | 0.4 | . | -1.2 | 0.2 | 58* | 77*
O=C(NCCc1c[nH]c2ccccc12)c1c(Cl)nc2sccn12 | 0.7 | 0.63 | 0.016 | 0.9 | 34 | 8
CCCn1c(CNc2ccccc2O)nc2ccccc21 | 0.5 | -0.34 | -0.56 | 0.7 | 51* | 28
COC(C[C@@H](O)C[C@@H](O)COCc1ccccc1)OC | . | . | 0.45 | . | . | .
CCOc1ccccc1CN1C(=O)c2ccccc2C1C(=O)NCC1CCCO1 (stereo not drawn) | 0.9 | -0.069 | 0.29 | 1.1 | 8 | -6
COc1ccc(N2CCCCn3c2nc2c3c(=O)n(C)c(=O)n2C)cc1 | 0.7 | 0.31 | 1.9 | 0.6 | 32 | 36
Nc1nnc(COc2ccc(Br)cc2Br)s1 | 0.3 | 1.6 | 0.016 | 0.9 | 71* | 6
CCC(Oc1nc2ccccc2nc1-c1ccccc1NC(C)=O)C(=O)c1ccccc1 (stereo not drawn) | 1 | . | 0.044 | 0.5 | -4 | 53*
C=CCOC(=O)C1=C(C)NC(=O)NC1C1CC=CCC1 (stereo not drawn) | 0 | 0.11 | 0.46 | 0.5 | 98* | 49
CCOc1cc(C2c3c(n[nH]c3C)C(=O)N2c2ccc(Br)cc2)ccc1O (stereo not drawn) | 0.2 | -0.094 | 2.6 | 0.3 | 81* | 71*
Cc1cc(OCc2nn[nH]n2)c2c(C)c(Cc3ccccc3)c(=O)oc2c1 | 0.2 | -0.44 | -0.45 | 0 | 80* | 98*
O=C(CCS(=O)(=O)c1cccc2nonc12)NCCc1ccccc1 | 0.5 | 0.43 | -1.2 | 1 | 53* | 3
O=C(c1ccc2c(=O)n(C3CCCC3)c(=S)[nH]c2c1)N1CCc2ccccc21 | 1 | . | -0.83 | 0.9 | -3 | 11
Cc1ccc(NC(=O)CSc2nc3ccccc3c(=O)n2CCCC(=O)N2CCCC2)cc1 | 0.5 | -0.46 | -0.14 | 0.6 | 55* | 44
Cc1nc2nc(C)c(CCC(=O)Nc3ccc4c(c3)OCO4)c(C)n2n1 | 1.1 | 0.022 | -0.56 | 1 | -6 | 4
COc1ccc(C2=CC(=O)OC3(CCCCC3)O2)cc1 | 0.1 | -0.14 | -0.16 | 0.1 | 95* | 88*
Nc1nc2ccc([N+](=O)[O-])c(N)c2s1 | 1.1 | . | -0.041 | 1 | -7 | -1
CC(C)c1nnc(NC(=O)c2c(O)c3cccc4c3n(c2=O)CCC4)s1 | 0.9 | -1.6 | 0.29 | 0.4 | 5 | 63*
COc1cc(NC(=O)C2CCCCC2)c(OC)cc1NC(=O)CN1CCCCC1 | 0.9 | 0.089 | 0.0092 | 0.9 | 6 | 12
O=C1c2ccccc2C(Nc2ccc(S(=O)(=O)N3CCOCC3)cc2)N1Cc1ccco1 (stereo not drawn) | 0.8 | . | 0.19 | 0.4 | 19 | 60*
COc1cccc(C(=O)NC(=S)Nc2ccc3c4c(cccc24)CC3)c1 | 1 | . | -0.48 | 2* | -2 | -97
CCOc1cc(S(=O)(=O)n2cc(-c3ccc(F)cc3)c(N)n2)cc(OCC)c1OCC | 0.7 | -0.42 | 0.77 | 0.3 | 26 | 75*
CC(Sc1nc(NCc2ccccc2)nc(N2CCOCC2)n1)C(=O)Nc1ccccc1 (stereo not drawn) | 0.8 | 0.033 | 0.21 | 0.2 | 24 | 80*
COc1ccc(CCNC(=O)CSc2nnnn2-c2ccccc2OC)cc1OC | 0.7 | 0.7 | 0.22 | 0.7 | 32 | 29
SMILES | CYP2C19 act | D1 allo mod | DAT uptake mod | CYP2C9 act | CYP2C19 inhib | CYP2C9 inh
Cc1cccc(CCNS(=O)(=O)c2ccc(S(=O)(=O)N3CCCCC3)cc2)c1 | 1.1 | . | 0.25 | 0.7 | -6 | 32
O=C(COc1ccc2c3c(c(=O)oc2c1)CCC3)c1ccc2c(c1)OCO2 | 0.4 | 0.11 | -0.14 | 0.2 | 58* | 82*
Oc1ccc(N2CCN(C(c3ccccn3)c3nnnn3C3CCCC3)CC2)cc1 (stereo not drawn) | . | . | -0.039 | . | . | .
Cc1nc2c(-c3ccccc3)c(C)nn2c(C)c1CCC(=O)NC(C)CCc1ccco1 (stereo not drawn) | 0.5 | . | 0.84 | 0.6 | 52* | 38
CCOc1ccc2sc(NS(=O)(=O)c3ccc(OC)c(OC)c3)nc2c1 | 0.7 | 0.5 | -0.63 | 0.1 | 28 | 92*
Cc1cccc(-c2noc(CN(C(=O)CCc3ccccc3)C(C)C)n2)c1 | 1 | 0.0032 | 0.62 | 1.1 | 4 | -14
COc1ccc(OC)c(N2C(=O)CC(Cc3ccc(C)cc3)C2=O)c1 (stereo not drawn) | . | 0.72 | 1.1 | . | . | .
CC(C)Nc1ncnc2c1cnn2-c1ccc(Cl)cc1 | 1 | -6.1* | 0.38 | 0.8 | -1 | 15
CCS(=O)(=O)Nc1ccc(C(=O)OC)cc1 | 0.4 | -0.45 | -1.1 | 0.3 | 64* | 69*
Cc1ccc(S(=O)(=O)NC(C)C(=O)Nc2ccc(C(N)=O)cc2)cc1 (stereo not drawn) | 0.9 | -1.3 | 0.84 | 0.8 | 11 | 23
CCOC(=O)CSc1nc2ccccc2c(=O)n1CC1CCCO1 (stereo not drawn) | 0.9 | . | -0.12 | 0.8 | 14 | 21
O=C(c1ccco1)N1CCC(c2nc(-c3ccc(F)cc3)no2)CC1 | 0.8 | -1.4 | 1.1 | 0.8 | 18 | 16
O=C(NCc1cccc(Br)c1)c1cc(-c2ccccc2)nn1CC1CC(c2cccc([N+](=O)[O-])c2)=NO1 (stereo not drawn) | . | . | 2.5 | . | . | .
CC1CCc2cc(F)ccc2N1C(=O)C1(C)CC1(Cl)Cl (stereo not drawn) | 0.4 | . | 0.85 | 0.6 | 56* | 36
CN(c1ccc(C(=O)Nc2ccccc2C(=O)N2CCOCC2)cc1)S(C)(=O)=O | . | . | 1.6 | . | . | .
CCn1c(CCCNC(=O)c2cccs2)nc2ccccc21 | 0.2 | -2 | 0.41 | 1.6 | 76* | -59
COC(=O)c1ccccc1NC1CC(=O)N(c2c(C)cccc2C)C1=O (stereo not drawn) | 0.7 | . | 0.24 | 0.2 | 34 | 78*
Cc1ccccc1C(=O)N=c1sccn1C | 0.1 | . | -0.79 | 0.8 | 93* | 22
C=CCOC(=O)C1=C(C)NC(SCC(=O)Nc2nccs2)=C(C#N)C1c1cccs1 (stereo not drawn) | 0.8 | . | 0.15 | 0.8 | 17 | 16
COc1ccc(-n2cc(C(=O)c3cc4ccccc4oc3=O)c(C(C)=O)n2)cc1 | 1.1 | . | 0.14 | 1 | -14 | -4
C=CCn1c(SCC(C)=O)nnc1-c1cc(-c2ccccc2)sc1N | . | . | 1.3 | . | . | .
CC(=O)c1cc(-c2ccccc2)n(CCC(=O)NCc2cccs2)c1C | 0.3 | -0.019 | 0.24 | 0.5 | 73* | 54*

Screening data (PubChem)
